HT1080 IDH1KD tx: qHTS for induction of synthetic lethality in tumor cells producing 2HG: qHTS for the HT-1080-IDH1KD cell line | AID 686971, 2013 | HT-1080 IDH1 knockdown viability, ATP luminescence, 48 h | Potency, µM (doses to about 46.1 µM), most hits filed as cytotoxic | actives 2% (n = 360,000)
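After a 2 h attachment period, IDH1KD HT-1080 cells took pin-transferred compound for 48 h at 37 °C; ATP-based luminescence after 10 min room-temperature reagent incubation reported viability.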
KB-3-1 tox: qHTS assay for MDR1-selective chemotherapeutics: Primary screen using the parental adenocarcinoma cell KB-3-1; Potency, µM (top dose mostly 46.1 µM), actives largely listed as cytotoxic; actives 1.4% (n = 400,000); KB-3-1 viability, CellTiter-Glo ATP luminescence, 72 h; also: nearly all actives have a fitted effect of over 60% in size
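Cytotoxicity measured as CellTiter-Glo luminescence after 72 h at 37 C. Compound titrations were pinned onto drug-naive KB-3-1 parental adenocarcinoma cells grown in DMEM with 10% FBS, and normalized data fitted to concentration-response curves.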
KB-V1 cytotox: qHTS assay for MDR1-selective chemotherapeutics: Primary screen using the drug-selected MDR subline cells KB-V1. Potency, µM (doses to about 46.1 µM), hits mostly cytotoxic. actives 3.4% (n = 400,000). AID 1347076, 2019. KB-V1 MDR cells viability, CellTiter-Glo, 72 h; also: nearly all actives have a fitted effect of over 60% in size
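Potencies derive from concentration-effect curves fitted to normalized luminescence (CellTiter-Glo) of KB-V1 cells treated for 72 h at 37 degrees C in phenol-red-free DMEM containing 10% FBS.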
HT1080NT lethal: qHTS for induction of synthetic lethality in tumor cells producing 2HG: qHTS for the HT-1080-NT fibrosarcoma cell line; HT-1080-NT fibrosarcoma viability, CellTiter-Glo ATP luminescence, 48 h; Potency, µM (titrated, usually from 46.1 µM), usual class: cytotoxic; actives 1.6% (n = 360,000); AID 686970, 2013;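 also: NT is the 2HG producing partner of a matched IDH1 knockdown line; nearly all actives have a fitted effect of over 55% in size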
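Fibrosarcoma NT cells, 750 per well in 5% FBS RPMI, were exposed to compound for 48 hours. Viability: CellTiter-Glo luminescence.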
MCF10A rerep: A quantitative high throughput screen for small molecules that induce DNA re-replication in MCF 10a normal breast cells. AID 624296, 2012. Potency, µM (doses to about 46.1 µM), most hits filed as activators. MCF 10A DNA re-replication, Hoechst nuclear intensity, 48 h. actives 2.9% (n = 350,000); also: nearly all actives have a fitted effect of over 50% in size
SW480 rereplic: A quantitative high throughput screen for small molecules that induce DNA re-replication in SW480 colon adenocarcinoma cells; SW480 DNA re-replication, Hoechst DNA content imaging, 48 h; Potency, µM (titrated, usually from 46.1 µM), usual class: activators; actives 1.8% (n = 340,000); also: nearly all actives have a fitted effect of over 55% in size
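Image-based DNA-content assay: after two days of treatment, nuclei were labelled with the DNA dye Hoechst and imaged, and hits were compounds raising the count of nuclei showing high fluorescence intensity.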
Each line names hits and unclear results; the compound was inactive in the other large screens; ! = not active in a repeat. An excerpt weighted towards active compounds, which were near 8% of everything screened. Calls follow the shape of the dose curve; as a rule, active = well fitted curve in the direction sought with a large enough effect; inconclusive = small, poorly fitted or top-dose-only effect, or another doubt; inactive = no such curve, though single readings can be large; an effect the other way counts as inactive or inconclusive.

CC1(c2ccccc2)NC(=O)N(CC(=O)Nc2ccccc2N2CCCC2)C1=O (configuration not stated)	none
Cc1cc(N2CCN(C(=O)c3ccco3)CC2)n2nc(C)c(-c3ccccc3)c2n1	KB-3-1 tox inconclusive, KB-V1 cytotox 3.66µM
O=C(O)/C=C\C(=O)Nc1cccc(NC(=O)c2ccccc2)c1	none
CC(NCc1cccc(OCc2ccccc2)c1)C(O)c1ccccc1 (configuration not stated)	SW480 rereplic inconclusive
CC1CC(C)CN(S(=O)(=O)c2ccc(NC(=O)CN3CCCCCC3)cc2)C1 (configuration not stated)	KB-V1 cytotox inconclusive, MCF10A rerep inconclusive
COc1ccc(CCNC(=O)Cn2cc(C(F)(F)F)cc(Cl)c2=O)cc1OC	KB-3-1 tox inconclusive, MCF10A rerep inconclusive
CC(=O)N1N=C(c2ccccc2)CC1c1cn(Cc2ccccc2)c2ccccc12 (configuration not stated)	HT1080 IDH1KD tx inconclusive, KB-3-1 tox inconclusive, KB-V1 cytotox 15µM, HT1080NT lethal inconclusive, MCF10A rerep 21µM, SW480 rereplic inconclusive
NC(c1csc(NC(=O)Nc2ccccc2Cl)n1)C1CCCCC1 (configuration not stated)	HT1080 IDH1KD tx inconclusive, HT1080NT lethal inconclusive (no result: MCF10A rerep, SW480 rereplic)
CC(=O)c1sc(NC(=O)c2cc(-c3ccccc3)nn2-c2ccccc2)nc1C	KB-3-1 tox inconclusive, KB-V1 cytotox inconclusive, MCF10A rerep inconclusive
Cc1nn(Cc2c(Cl)cccc2Cl)c(Cl)c1/C=C/C(=O)OCC(=O)NCC(F)(F)F	none
COc1cc2c(cc1OC)CN(C(=O)CCOc1ccccc1C)CC2	HT1080 IDH1KD tx inconclusive, KB-3-1 tox inconclusive, KB-V1 cytotox 16µM, HT1080NT lethal inconclusive, MCF10A rerep inconclusive, SW480 rereplic inconclusive
CCOC(=O)c1c(C)[nH]c(C(=O)CSc2nnc(-c3cccs3)n2Cc2ccccc2)c1C	HT1080 IDH1KD tx inconclusive, KB-V1 cytotox 2.3µM, MCF10A rerep inconclusive, SW480 rereplic inconclusive
Cc1ccc(O)c(-c2ccnc3cc(-c4ccc(Cl)cc4)nn23)c1	none (no result: HT1080 IDH1KD tx, HT1080NT lethal, MCF10A rerep, SW480 rereplic)
O=C(OCn1ncc(Cl)c(Cl)c1=O)c1ccccc1Cl	HT1080 IDH1KD tx 5.8µM, KB-3-1 tox 3.7µM, KB-V1 cytotox inconclusive, HT1080NT lethal 7.3µM, MCF10A rerep 5.8µM, SW480 rereplic 7.3µM
Cc1sc2ncnc(N3CCN(C(=O)c4ccco4)CC3)c2c1C	KB-3-1 tox inconclusive, KB-V1 cytotox 18µM, MCF10A rerep inconclusive
Cc1cn([C@@H](CCCCNC(=O)OC(C)(C)C)C(=O)NCCCCCCCCCCC(=O)N2CCN(C(=O)OC(C)(C)C)CC2)nn1	HT1080 IDH1KD tx inconclusive, KB-3-1 tox inconclusive, HT1080NT lethal 21µM, MCF10A rerep inconclusive
CCN=C1S/C(=C\c2ccc(-c3cccc(C(=O)O)c3)o2)C(=O)N1CC	MCF10A rerep inconclusive, SW480 rereplic 5.8µM
CSc1ccc(C#N)cc1NC(=O)c1cccnc1Cl	none
O=C(Cc1coc2cc(O)ccc12)NNC(=O)c1cccs1	KB-V1 cytotox inconclusive, MCF10A rerep inconclusive
COc1ccc(CCNC(=O)/C=C/c2ccc(S(=O)(=O)N3CCOCC3)cc2)cc1	SW480 rereplic 4.1µM
CCS(=O)(=O)NCC(c1ccco1)N1CCN(c2ccccc2)CC1 (configuration not stated)	KB-V1 cytotox 23µM
c1cncc(CSc2nnc3ccc(-c4cccs4)nn23)c1	none
N/C(=N\OC(=O)/C=C/c1ccccc1)c1ccccn1	none
CC1(c2ccc(Cl)cc2)NC(=O)N(CC(=O)NC(=O)NCc2ccco2)C1=O (configuration not stated)	HT1080 IDH1KD tx inconclusive
C=CCOc1ccc(C(=O)/C=C2/C(=O)Nc3ccccc32)cc1	HT1080 IDH1KD tx inconclusive, HT1080NT lethal inconclusive, MCF10A rerep inconclusive, SW480 rereplic inconclusive
O=C1/C(=C/c2ccc(F)cc2)Oc2cc(OC(=O)N3CCOCC3)ccc21	none
CC(=O)N(CCS(=O)(=O)c1ccc(Cl)cc1)Cc1cccs1	none
CCCc1nc2ccccc2c(C(=O)OCC(=O)NC2CC2)c1CC	KB-3-1 tox inconclusive, KB-V1 cytotox inconclusive
O=C1CC(N2CCN(C/C=C/c3ccccc3)CC2)C(=O)N1CCc1ccccc1 (configuration not stated)	KB-V1 cytotox 12µM, HT1080NT lethal inconclusive, MCF10A rerep inconclusive
CC(C)(C)NC(=S)Nc1ccc(Nc2ccccc2)cc1	HT1080 IDH1KD tx 6.31µM, KB-3-1 tox inconclusive, KB-V1 cytotox 16.4µM, HT1080NT lethal 5.62µM
O=C(c1ccccc1Oc1ccc(C(F)(F)F)cc1[N+](=O)[O-])N1CCOCC1	none
COc1cccc(C2=NOC(C(=O)N3CCN(Cc4ccccc4)CC3)C2)c1OC (configuration not stated)	KB-V1 cytotox 5.8µM
CCc1ccc(C(=O)c2oc3nc(C)cc(C)c3c2N)cc1	HT1080 IDH1KD tx inconclusive, KB-V1 cytotox 2.59µM, MCF10A rerep 7.31µM, SW480 rereplic 16.4µM
COc1cccc(CC(NC(C)=O)C(=O)NC2CCN(c3c(Cc4ccccc4)c(C)nc4ncnn34)CC2)c1OC (configuration not stated)	none
O=[N+]([O-])c1ccc(S(=O)(=O)N(CCCN2CCOCC2)Cc2cccs2)cc1	KB-V1 cytotox inconclusive
COc1cccc(C(N)c2nc(-c3csc4ccccc34)cs2)c1 (configuration not stated)	HT1080 IDH1KD tx inconclusive, KB-3-1 tox 7.3µM, KB-V1 cytotox 8.2µM, HT1080NT lethal inconclusive (no result: MCF10A rerep, SW480 rereplic)
O=C(NCC(c1cccs1)N1CCOCC1)c1cc(S(=O)(=O)N2CCOCC2)ccc1F (configuration not stated)	SW480 rereplic 3.3µM
Cc1c(C(=O)N2CCc3ccccc32)oc2ccccc12	KB-V1 cytotox 18.4µM
CCCCOCCCNC(=O)c1cccc(OC)c1	none
COc1ccccc1/C=C/c1nc(C#N)c(N(C)C)o1	MCF10A rerep 23.1µM, SW480 rereplic inconclusive
OCC1(Cc2cccc(C(F)(F)F)c2)CCN(Cc2cc(F)cc(F)c2)CC1	HT1080 IDH1KD tx inconclusive, KB-3-1 tox inconclusive, KB-V1 cytotox inconclusive, HT1080NT lethal 18µM, MCF10A rerep 23µM, SW480 rereplic inconclusive
CNC(=O)c1c(NC(=O)CCS(=O)(=O)c2ccccc2)sc(C)c1C	none
O=S1(=O)CCOC[C@H](CC2CCCCC2)N1Cc1cccc(C(F)(F)F)c1	KB-3-1 tox inconclusive, KB-V1 cytotox 13µM!
